# Reference: PubChem BioAssay (Tox21)
# Where “and” joins values, the source holds several entries; their conditions need not be identical. Equal entries are not always repeated. Records with an inconclusive call do not appear. Where a call stands in place of a potency, no number is given. Some compounds were tested as several samples or in several runs, with calls that do not always agree. Calls of active or inactive are those of the source. Unless noted, calls come from the whole dose curve; as a rule, active = well fitted curve in the direction sought with a large enough effect in the repeat runs; inconclusive = weak or mixed curves; inactive = no such curve, though single readings can be large; an effect the other way counts as inactive or inconclusive.
# Tests used:
# [1] = qHTS assay to identify small molecule antagonists of the estrogen related receptor (ERR) signaling pathway from Tox21 library - cell viability counter screen (AID 1224834); details: ERR reporter cells viability, CellTiter-Fluor, 17.5 h; series mostly up to 92.4 µM; note: nearly all actives have a fitted effect of over 30% in size; note: potency is the fitted concentration of half-maximal effect
# How it was run: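 Fluorescence from CellTiter-Fluor gives the viability read-out, taken 30 min after reagent addition. Before that, ERR cells seeded 6 h earlier were incubated with compounds for 17.5 h at 37 C.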
# [2] = qHTS assay to identify small molecule agonists of the constitutive androstane receptor (CAR) signaling pathway - cell viability counter screen (AID 1224836); details: HepG2-CYP2B6-hCAR viability, CellTiter-Fluor, 23 h, PK11195 added to every well; series mostly up to 92.4 µM; note: nearly all actives have a fitted effect of over 45% in size
# How it was run: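 Multiplexed viability check: HepG2-CYP2B6-hCAR cells, 15-point compound dosing, 0.75 uM PK11195 final, 23 h at 37 C, CellTiter-Fluor fluorescence.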
# [3] = qHTS assay to identify small molecule antagonists of the constitutive androstane receptor (CAR) signaling pathway - cell viability counter screen (AID 1224837); details: HepG2-CYP2B6-hCAR viability, CellTiter-Fluor, 23 h, co-treated with 50 nM CITCO; series mostly up to 92.4 µM; note: nearly all actives have a fitted effect of over 45% in size
# How it was run: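 HepG2-CYP2B6-hCAR cells, 2500/well, 4 hr pre-incubation; compound titration, 15 conc.; CITCO 50 nM final; 23 hr, 37 C/5% CO2; CellTiter-Fluor, fluorescence intensity.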
# [4] = target: Nuclear receptor subfamily 1 group I member 3 (Homo sapiens) (UniProt Q14994); assay: qHTS assay to identify small molecule antagonists of the constitutive androstane receptor (CAR) signaling pathway (AID 1224838); details: HepG2-CYP2B6-hCAR luciferase, CITCO-stimulated, 24 h; series mostly up to 92.4 µM;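 note: HepG2 cells stably expressing hCAR with CYP2B6 luciferase reporter stimulated by CITCO; nearly all actives have a fitted effect of over 40% in size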
# How it was run: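 HepG2-CYP2B6-hCAR cells; 4 h pre-incubation; cpd (15 conc) + CITCO 50 nM final; 24 h, 37 C/5% CO2; ONE-Glo, luminescence.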
# [5] = target: Nuclear receptor subfamily 1 group I member 3 (Homo sapiens) (UniProt Q14994); assay: qHTS assay to identify small molecule agonists of the constitutive androstane receptor (CAR) signaling pathway (AID 1224839); details: HepG2 hCAR CYP2B6-luciferase, agonist mode, 24 h; series mostly up to 92.4 µM;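 note: HepG2 cells stably carrying human CAR and a CYP2B6 luciferase reporter; nearly all actives have a fitted effect of over 15% in size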
# How it was run: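 Using human hepatoma HepG2 cells engineered with hCAR and a CYP2B6-2.2kb reporter, 15-concentration compound series were incubated 24 h alongside PK11195 at 0.75 uM final, with luminescence quantified afterwards.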
# [6] = qHTS assay to identify small molecule antagonists of the estrogen related receptor signaling pathway with the pleiotropic PPARgamma coactivator (PGC) from Tox21 10K library - cell viability counter screen (AID 1224840; active = well fitted cell-killing curve with a large enough effect in the repeat runs, not every such curve was filed as active; note: nearly all actives have a fitted effect of over 40% in size; note: potency is the fitted concentration of half-maximal effect); details: PGC/ERR reporter cells viability, CellTiter-Fluor, 17.5 h; series mostly up to 92.4 µM
# How it was run: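 PGC/ERR cells, 2,000/well; 6 h pre-incubation 37 C/5% CO2; cpd in DMSO via pin tool; 17.5 h 37 C; CellTiter-Fluor, 30 min; fluorescence.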
# [7] = target: Thyrotropin receptor (Homo sapiens) (UniProt P16473); assay: qHTS assay to identify small molecule agonists of the thyroid stimulating hormone receptor (TSHR) signaling pathway (AID 1224843; calls by dose curve; note: nearly all actives have a fitted effect of over 45% in size); details: TSHR-HEK293 cells, cAMP HTRF, agonist mode, 30 min; series mostly up to 92.4 µM
# How it was run: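 Screening of the Tox21 10K collection used HEK293 cells engineered with TSHR at 800 cells per well. After a 30-min room-temperature compound exposure, HTRF cAMP reagents were added and fluorescence recorded 1 h later.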
# [8] = qHTS assay to identify small molecule agonists of the hypoxia (HIF-1) signaling pathway - cell viability counter screen (AID 1224844; calls by dose curve; note: nearly all actives have a fitted effect of over 50% in size); details: HRE-bla ME-180 viability, CellTiter-Glo luminescence, 17 h; series mostly up to 76.8 µM
# How it was run: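 ME-180 HRE-bla cells, 2,000/well, 0.5% dialyzed FBS; 5 hr settle, 17 hr compound at 37C/5% CO2; CCF4-AM reporter read first, then CellTiter-Glo luminescence after 30 min RT.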
# [9] = qHTS assay to identify small molecule agonists of H2AX (AID 1224845; active = well fitted activation curve with a large enough effect in the signal ratio in the repeat runs, not every such curve was filed as active; the % refers to the signal ratio); details: CHO-K1 phospho-H2AX Ser139 HTRF, 3 h; series mostly up to 154 µM
# How it was run: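 Phospho-H2AX Ser139 measured by HTRF (ex 320 nm; em 665 and 620 nm) after 24 hr antibody incubation. Compounds, 15 concentrations, 0.76% DMSO, were applied to CHO-K1 cells for 3hr at 37C before lysis.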
# [10] = qHTS assay to identify small molecule agonists of the hypoxia (HIF-1) signaling pathway (AID 1224846; active = well fitted activation curve with a large enough effect in the signal ratio in the repeat runs, not every such curve was filed as active; the % refers to the signal ratio); details: HRE-bla ME-180 cells, beta-lactamase ratio, 17 h; series mostly up to 76.8 µM
# How it was run: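 Cell line: CellSensor HRE-bla ME-180; 2,000 cells/well; 0.5% dialyzed FBS; 5 h preincubation; DMSO compound pin transfer; 17 h, 37C, 5% CO2; CCF4-AM added; bla FRET signal scored for activation.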
# [11] = qHTS RealTime-Glo MT Cell Viability Assay in HepG2 cells - 24 hour (AID 1224867); details: RealTime-Glo luminescence; series mostly up to 76.8 µM; note: nearly all actives have a fitted effect of over 50% in size
# How it was run: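 HepG2 cells (600/well) were dispensed with RealTime-Glo reagents, incubated 5 h at 37 °C, then treated with compounds in DMSO for up to 40 h. Nonlytic NanoLuc luminescence reflecting viable cells was read at each stated time point.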
# [12] = qHTS RealTime-Glo MT Cell Viability Assay in HEK293 cells - 32 hour (AID 1224868); details: RealTime-Glo luminescence; series mostly up to 76.8 µM; note: top concentration of the series differs between compounds; nearly all actives have a fitted effect of over 50% in size
# How it was run: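 HEK293 cells seeded with NanoLuc/prosubstrate reagent, rested 5 h at 37 C, then dosed and kept at 37 C up to 40 h. Nonlytic real-time luminescence from viable cells read at 0, 8, 16, 24, 32 and 40 h.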
# [13] = target: Luciferin 4-monooxygenase (Photinus pyralis) (UniProt P08659); assay: qHTS assay to identify small molecule inhibitors of firefly luciferase (AID 1224835); note: nearly all actives have a fitted effect of over 25% in size; note: potency is the fitted concentration of half-maximal effect; details: purified P. pyralis luciferase, luminescence inhibition; series mostly up to 115 µM
# How it was run: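 Inhibition of purified Photinus luciferase is measured by luminescence. Substrate levels (D-luciferin, ATP) sit at their KM values. Each compound is tested in a concentration series.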
# [14] = qHTS assay to identify small molecule agonists of H2AX - cell viability counter screen (AID 1224847; calls by dose curve; note: potency is the fitted concentration of half-maximal effect; nearly all actives have a fitted effect of over 30% in size); details: CHO-K1 viability, CellTiter-Glo luminescence, 3 h; series mostly up to 154 µM
# How it was run: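 After overnight plating of 1000 CHO-K1 cells per well, a 15-concentration compound series was applied for 3 hr at 37C. Luminescence from CellTiter-Glo, read following 30 min at room temperature, reflected cell viability.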
# Chain of Luciferin 4-monooxygenase (Photinus pyralis) (P08659 whole entry, looked up): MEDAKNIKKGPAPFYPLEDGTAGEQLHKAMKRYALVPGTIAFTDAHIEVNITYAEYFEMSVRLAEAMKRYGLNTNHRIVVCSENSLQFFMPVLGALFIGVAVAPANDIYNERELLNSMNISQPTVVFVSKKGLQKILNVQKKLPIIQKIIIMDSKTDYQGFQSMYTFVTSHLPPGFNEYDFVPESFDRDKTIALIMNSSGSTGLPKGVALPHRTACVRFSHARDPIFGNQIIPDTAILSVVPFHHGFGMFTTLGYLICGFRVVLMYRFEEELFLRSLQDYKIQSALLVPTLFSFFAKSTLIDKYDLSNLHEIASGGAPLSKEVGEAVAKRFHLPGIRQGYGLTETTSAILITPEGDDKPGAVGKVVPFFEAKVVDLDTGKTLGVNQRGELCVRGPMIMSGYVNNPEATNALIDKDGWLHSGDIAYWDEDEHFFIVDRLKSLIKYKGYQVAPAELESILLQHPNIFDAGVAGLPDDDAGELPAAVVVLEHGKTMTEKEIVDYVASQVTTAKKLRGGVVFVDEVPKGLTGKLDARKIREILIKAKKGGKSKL
# Chain of Thyrotropin receptor (Homo sapiens) (P16473 whole entry, looked up): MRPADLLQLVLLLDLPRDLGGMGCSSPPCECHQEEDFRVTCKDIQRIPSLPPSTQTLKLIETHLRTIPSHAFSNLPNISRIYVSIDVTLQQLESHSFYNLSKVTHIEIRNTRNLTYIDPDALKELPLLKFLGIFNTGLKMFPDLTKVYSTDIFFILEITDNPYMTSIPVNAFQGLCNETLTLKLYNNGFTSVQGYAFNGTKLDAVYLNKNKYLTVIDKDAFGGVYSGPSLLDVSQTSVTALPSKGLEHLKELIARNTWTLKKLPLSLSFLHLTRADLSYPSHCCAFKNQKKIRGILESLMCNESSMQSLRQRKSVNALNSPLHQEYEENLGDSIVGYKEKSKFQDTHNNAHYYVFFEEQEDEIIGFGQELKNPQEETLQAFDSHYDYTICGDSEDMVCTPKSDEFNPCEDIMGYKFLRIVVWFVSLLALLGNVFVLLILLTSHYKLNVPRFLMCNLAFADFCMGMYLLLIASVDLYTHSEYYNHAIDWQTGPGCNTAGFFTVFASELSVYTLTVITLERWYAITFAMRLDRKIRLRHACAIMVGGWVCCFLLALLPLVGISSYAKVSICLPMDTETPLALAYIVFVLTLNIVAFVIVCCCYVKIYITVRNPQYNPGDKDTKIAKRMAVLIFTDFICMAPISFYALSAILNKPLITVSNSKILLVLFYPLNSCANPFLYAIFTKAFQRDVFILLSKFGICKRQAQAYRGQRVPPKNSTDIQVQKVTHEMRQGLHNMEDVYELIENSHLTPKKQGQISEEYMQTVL
# Chain of Nuclear receptor subfamily 1 group I member 3 (Homo sapiens) (Q14994 whole entry, looked up): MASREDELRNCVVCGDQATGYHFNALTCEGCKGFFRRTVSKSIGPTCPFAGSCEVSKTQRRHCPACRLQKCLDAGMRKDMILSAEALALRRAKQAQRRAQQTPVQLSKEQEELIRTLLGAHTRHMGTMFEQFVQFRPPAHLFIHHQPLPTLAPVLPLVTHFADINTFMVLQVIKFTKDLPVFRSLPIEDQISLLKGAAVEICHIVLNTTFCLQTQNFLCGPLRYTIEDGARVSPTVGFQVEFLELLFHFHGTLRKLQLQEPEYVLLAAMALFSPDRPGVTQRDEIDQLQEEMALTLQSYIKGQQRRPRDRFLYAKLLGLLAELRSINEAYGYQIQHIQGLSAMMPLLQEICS
smiles,measurement,setting,value
C=C(C)C(=O)OCC(CC)(COC(=O)C(=C)C)COC(=O)C(=C)C,Potency,[1],inactive
same,Potency,[2],inactive
same,Potency,[3],inactive
same,Potency,[4],inactive
same,Potency,[5],inactive
same,Potency,[6],inactive
same,Potency,[7],inactive
same,Potency,[8],inactive
same,Potency,[9],inactive
same,outcome,[10],inactive
same,Potency,[11],inactive
same,Potency,[12],inactive
CC(C)(C)C(=O)C1C(=O)c2ccccc2C1=O,Potency,[1],60.5 µM (active) and 43.3 µM (active)
same,Potency,[13],31.4 µM (active)
same,Potency,[4],inactive
same,Potency,[6],48.1 µM (active) and inactive
same,Potency,[7],inactive
same,outcome,[10],inactive
same,Potency,[14],88.9 µM (active) and 56.6 µM (active)
same,Potency,[12],inactive
C=C1CC[C@H](O)CC1=C/C=C1\CCC[C@]2(C)[C@@H]([C@H](C)/C=C/[C@H](C)C(C)C)CC[C@@H]12,Potency,[13],inactive
CC1COc2ccccc2N1C(=O)C(Cl)Cl (configuration not stated),Potency,[13],inactive
